NR3A LBD binder: binders of NR3A ligand-binding domain, primary screen, biophysical, differential scanning fluorimetry, uHTS; NR3A LBD differential scanning fluorimetry, Tm shift; 0% = protein alone, 100% = glycine-bound protein; Glutamate receptor ionotropic, NMDA 3A (GRIN3A) ligand-binding domain; Tm shift relative to glycine control, % at 25 µM; 2.5% of 340,000 active; AID 1259313, 2017;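 active = melting temperature shift of at least 10% of the positive control shift, at one fixed dose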
Gli-Sufu antag: Gli-Sufu pathway antagonists, primary screen, luciferase luminescence, Sufu-KO-LIGHT cells, uHTS; Sufu-KO-LIGHT fibroblasts, Gli luciferase reporter luminescence; inhibition, % at 5 µM; 0.74% of 340,000 active;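 active = inhibition above about 55%, limit read from the data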;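 also: 0% = DMSO-treated cells and 100% = wells with medium but no cells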
MPTP inh: mitochondrial permeability transition pore inhibitors, primary screen, biochemical, isolated mouse mitochondria, absorbance; Ca2+ swelling absorbance, 30 min; inhibition, % at 10 µM; 1.4% of 360,000 active; AID 602449, 2012;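 active = inhibition of 50% or more, scaled per plate between neutral and stimulator controls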;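 also: 0% = DMSO wells given calcium and 100% = 1 mM EGTA wells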
Beta apoptosis: inhibitors of cytokine-induced beta cell apoptosis, primary screen, luminescence; protection from apoptosis, % (concentration not given with the values); INS-1E cytokine-induced death, ATP luminescence, 48 h; percent of positive-control rescue, neutral wells zero; 0.8% of 300,000 active; AID 435005, 2010;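 active = Every replicate reaches about 75%, or at least half do and their mean reaches it too, limit read from the data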;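 also: 0% = cytokine-treated negative control wells and 100% = positive control rescue; higher means more ATP so stronger rescue from cytokine killing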
Mdm2-MdmX inh: inhibitors of human Mdm2-MdmX association, primary screen, cell-based, luminescence, split luciferase, SaOS-2, uHTS; SaOS-2 split-luciferase Mdm2/MdmX complementation; Protein Mdm4 (Homo sapiens) + E3 ubiquitin-protein ligase Mdm2 (Homo sapiens), …; AID 485346, 2010; inhibition, % at 8 µM; 3% of 330,000 active;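 active = inhibition of at least 50% at 8 µM in the primary screen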
Target sequence (O15151 whole entry, looked up): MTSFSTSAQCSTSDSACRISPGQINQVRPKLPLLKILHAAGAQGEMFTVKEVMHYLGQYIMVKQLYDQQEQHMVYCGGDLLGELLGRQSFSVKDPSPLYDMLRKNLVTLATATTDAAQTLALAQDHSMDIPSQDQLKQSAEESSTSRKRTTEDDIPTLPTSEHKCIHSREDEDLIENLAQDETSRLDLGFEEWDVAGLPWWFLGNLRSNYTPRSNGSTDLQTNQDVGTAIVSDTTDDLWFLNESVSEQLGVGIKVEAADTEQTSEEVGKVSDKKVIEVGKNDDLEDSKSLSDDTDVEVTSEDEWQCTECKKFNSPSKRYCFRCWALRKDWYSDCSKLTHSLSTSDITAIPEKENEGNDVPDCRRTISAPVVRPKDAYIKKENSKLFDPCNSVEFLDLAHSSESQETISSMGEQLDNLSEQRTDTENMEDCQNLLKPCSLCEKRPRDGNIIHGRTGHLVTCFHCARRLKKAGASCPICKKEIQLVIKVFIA
Target sequence (Q00987 whole entry, looked up): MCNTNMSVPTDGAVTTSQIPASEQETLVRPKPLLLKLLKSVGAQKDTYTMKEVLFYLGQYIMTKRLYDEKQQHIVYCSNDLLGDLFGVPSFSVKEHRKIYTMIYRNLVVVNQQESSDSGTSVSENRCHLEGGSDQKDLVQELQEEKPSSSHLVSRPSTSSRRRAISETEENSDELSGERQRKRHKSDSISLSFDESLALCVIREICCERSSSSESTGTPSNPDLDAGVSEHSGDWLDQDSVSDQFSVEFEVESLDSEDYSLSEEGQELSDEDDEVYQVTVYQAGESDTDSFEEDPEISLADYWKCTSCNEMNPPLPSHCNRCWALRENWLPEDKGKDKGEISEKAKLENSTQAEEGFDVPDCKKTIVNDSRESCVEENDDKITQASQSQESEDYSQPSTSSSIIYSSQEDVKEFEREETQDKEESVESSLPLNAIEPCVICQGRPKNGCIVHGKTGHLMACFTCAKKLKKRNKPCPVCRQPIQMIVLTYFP
CSC inhib: cancer stem cell viability inhibitors, primary screen, luminescence. inhibition, % at 7.5 µM. cancer stem cell-like cells viability. 1.1% of 300,000 active; in the data active = inhibition above about 75%; tested in HMLE shEcad cells
The depositor's hits bear a star. An excerpt weighted towards active compounds, which were near 6.6% of everything screened.

For CC(C)Cc1nnc(NC(=O)C2CSC3(C)CCC(=O)N23)s1 (stereo unspecified) the results were NR3A LBD binder -1, Gli-Sufu antag 17, MPTP inh 1, Beta apoptosis -10, Mdm2-MdmX inh 36 and CSC inhib -17.
Screening Cc1cc(C)c(S(=O)(=O)NCCc2ccncc2)c(C)c1 returned NR3A LBD binder -1, MPTP inh 0, Beta apoptosis 3, Mdm2-MdmX inh -9 and CSC inhib 0.
Screening CC(C)(C)C(=O)NC(=S)NNC(=O)c1ccncc1 returned NR3A LBD binder 3, Gli-Sufu antag -16, MPTP inh 1, Beta apoptosis 1, Mdm2-MdmX inh 11 and CSC inhib 3.
CCC1CCc2c(sc(NC(=O)C3c4ccccc4Oc4ccccc43)c2C(N)=O)C1 (stereo unspecified) was read as NR3A LBD binder 17*, Gli-Sufu antag 5, MPTP inh 18, Beta apoptosis -4, Mdm2-MdmX inh 9 and CSC inhib 6.
`O=C(O)c1cc(C(=O)O)cc(-c2ccc(/C=c3/sc4nc5ccccc5n4c3=O)o2)c1` gave NR3A LBD binder 10* and Gli-Sufu antag -3.
CN1/C(=C/C(=O)CSc2ccccc2C(=O)O)C(C)(C)c2ccccc21 was read as NR3A LBD binder -1, Gli-Sufu antag 34, MPTP inh 1, Beta apoptosis 42, Mdm2-MdmX inh 12 and CSC inhib -12.
For O=C(Nc1ccccc1Cl)Oc1ccc(Cl)cc1Cl the results were NR3A LBD binder 10*, Gli-Sufu antag -2, MPTP inh 0, Beta apoptosis 2, Mdm2-MdmX inh 20 and CSC inhib 0.
Screening Cc1ccccc1-c1cc(C(=O)Nc2sc(C)c(C)c2C(N)=O)c2ccccc2n1 returned NR3A LBD binder 7, Gli-Sufu antag 9, MPTP inh -2, Beta apoptosis 93* and Mdm2-MdmX inh 30.
C[C@@]12CCC=C[C@H]1[C@H](c1ccoc1)N(Cc1ccccc1)C2=O was read as NR3A LBD binder 12*, Gli-Sufu antag -12, MPTP inh 0, Beta apoptosis -5, Mdm2-MdmX inh 15 and CSC inhib 9.
Screening Cc1ccc(C(=O)Nc2ccc(S(=O)(=O)N3CCCC3)cc2)s1 returned NR3A LBD binder 24*, Gli-Sufu antag -6, MPTP inh 3, Beta apoptosis -3, Mdm2-MdmX inh 36 and CSC inhib 3.
`CCOC(=O)c1ccc(NC(=S)N2CCCC(C)C2)cc1` (stereo unspecified) gave NR3A LBD binder 1, Gli-Sufu antag -20, MPTP inh 0, Beta apoptosis -10, Mdm2-MdmX inh 11 and CSC inhib -15.
CCCCCCN(C(=O)CCCN1C(=O)NC(c2ccc([N+](=O)[O-])cc2)C(C(=O)OCc2ccccc2)=C1C)C(C)C(=O)NCCCC (stereo unspecified) was read as NR3A LBD binder 1, Gli-Sufu antag 4, MPTP inh 0 and Mdm2-MdmX inh 40.
Cc1cc(C)c(C)c(S(=O)(=O)N2CCN(c3ccccn3)CC2)c1C was read as NR3A LBD binder 0, Gli-Sufu antag 40, MPTP inh -2, Beta apoptosis -16, Mdm2-MdmX inh 0 and CSC inhib -11.
For O=C(O)c1ccc(C[n+]2c(-c3ccccc3)csc2Nc2ccccc2)cc1 the results were NR3A LBD binder 18*, Gli-Sufu antag 4, MPTP inh -5, Beta apoptosis 3, Mdm2-MdmX inh 15 and CSC inhib 12.
Screening C/C(=N\NC(=O)c1nnn(-c2nonc2N)c1CN(C)c1ccccc1)c1ccc(O)cc1 returned NR3A LBD binder 6, Gli-Sufu antag -5, MPTP inh 0, Beta apoptosis -7, Mdm2-MdmX inh 28 and CSC inhib 10.
For COc1ccc(NS(=O)(=O)c2cc(NC(=O)CNC(=O)c3ccc(C)s3)ccc2Cl)cc1 the results were NR3A LBD binder 5, Gli-Sufu antag 9, MPTP inh 1, Beta apoptosis 12, Mdm2-MdmX inh -29 and CSC inhib -10.
Cc1cccc(C)c1-n1nnnc1C1(C)CCC(=O)N1C1CC1 (stereo unspecified) was read as MPTP inh -2.
Screening Cc1cc(NC(=O)c2ccc3[nH]c(C)c(C)c3c2)ccn1 returned NR3A LBD binder 12*, Gli-Sufu antag 12, MPTP inh 0, Beta apoptosis 11, Mdm2-MdmX inh 16 and CSC inhib 8.
Cc1ccc(C(=O)Nn2c(O)c(C=C3N=c4ccccc4=N3)sc2=S)cc1 was read as NR3A LBD binder 27*, Gli-Sufu antag 2, MPTP inh -1, Beta apoptosis 12, Mdm2-MdmX inh 27 and CSC inhib 1.
For O=C(C[n+]1ccccc1)NNc1ccccc1 the results were NR3A LBD binder 1, Gli-Sufu antag -1, MPTP inh 0, Beta apoptosis -3, Mdm2-MdmX inh 1 and CSC inhib 114*.
Screening CCn1cc(C(=O)NCc2ccco2)c(=O)c2cc(S(=O)(=O)N3CC(C)CC(C)C3)ccc21 (stereo unspecified) returned NR3A LBD binder -4, Gli-Sufu antag 12, MPTP inh 5, Beta apoptosis 26, Mdm2-MdmX inh 37 and CSC inhib 83*.
Screening O=C(COc1ccc(F)cc1Cl)NC1CCCCCC1 returned NR3A LBD binder -3, Gli-Sufu antag -76, MPTP inh -1, Beta apoptosis 4, Mdm2-MdmX inh -220 and CSC inhib -14.
`CCN(CC)S(=O)(=O)c1ccc(N2CCCC2)c(NS(=O)(=O)c2ccccc2)c1` gave NR3A LBD binder 16*, Gli-Sufu antag -15, MPTP inh 1, Beta apoptosis -1, Mdm2-MdmX inh 4 and CSC inhib 2.
Screening COCCN(C(=O)Cc1cccs1)C(C(=O)NCc1ccc(OC)cc1)c1ccc(OC)cc1 (stereo unspecified) returned NR3A LBD binder -2, Gli-Sufu antag 4, MPTP inh 0 and Mdm2-MdmX inh -4.
Screening O=C(Nc1ccc2nc([C@@H]3O[C@H](CO)[C@@H](O)[C@H](O)[C@H]3O)[nH]c2c1)NC(c1ccccc1)c1ccccc1 returned MPTP inh 0.
CNc1c(NS(=O)(=O)c2ccc3c(c2)CCCC3)c(=O)oc2ccccc12 was read as NR3A LBD binder -1, Gli-Sufu antag -1, MPTP inh -1, Beta apoptosis 0, Mdm2-MdmX inh 3 and CSC inhib -35.
`CC(NC(=O)COC(=O)CC(c1ccccc1)c1ccccc1)c1ccccc1` (stereo unspecified) gave NR3A LBD binder 0, Gli-Sufu antag -10, MPTP inh 4, Beta apoptosis -4, Mdm2-MdmX inh -16 and CSC inhib 1.
`Nc1ccc(C(=O)OCc2nc3c(ccc4ccccc43)[nH]2)cc1` gave NR3A LBD binder 27*, Gli-Sufu antag -37, MPTP inh -5, Beta apoptosis 4, Mdm2-MdmX inh -51 and CSC inhib 12.
COc1ccc(OC)c(-c2csc(NC(=O)CSc3ccc(Br)cc3)n2)c1 was read as NR3A LBD binder 19*, Gli-Sufu antag -3, MPTP inh 39, Beta apoptosis -3, Mdm2-MdmX inh 7 and CSC inhib 43.

High-throughput results: PubChem, several laboratories
